For 38 molecules, difference results are on record in the supplement of paper PMC10515830.

Counter-ions that a name gives are not always drawn.

The assay has as its system Danio rerio larvae (5 dpf). The assay can be described thus: difference in combined optomotor response to red, green and blue moving lines vs DMSO (percentage points); higher = stronger optomotor response than DMSO. The settings on record: 10 µM; exposure time 6 h. The essentials: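 Wild-type 5 dpf zebrafish larvae in 96-well plates were given 100 µL egg water containing library compound at 10 µM final for 6 h. After 3 h of exposure, plates at 28.5 ℃ were photographed every 6 s during a 3-h programme of moving lines and 100 ms, 400Hz tones. Z-LaP Tracker (a DeepLabCut model) quantified each behaviour, averaged over 48 larvae per compound. Values are the compound mean minus the DMSO-vehicle control, in percentage points.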
On to `COc1nc(N)nc2c1ncn2[C@@H]1O[C@H](CO)[C@@H](O)[C@@H]1O` [Nelarabine], for which the difference was 2.02.

Turning to `CC[C@]1(O)C[C@@H]2CN(CCc3c([nH]c4ccccc34)[C@@](C(=O)OC)(c3cc4c(cc3OC)N(C)[C@H]3[C@@](O)(C(=O)OC)[C@H](OC(C)=O)[C@]5(CC)C=CCN6CC[C@]43[C@@H]65)C2)C1` [Vinblastine (sulfate)], the difference is -3.97.

In the case of `CN1CCC(=C2c3ccccc3CCn3c(C=O)cnc32)CC1` [Alcaftadine], the difference is -2.52.

As to `Cc1nnc(C(C)C)n1C1C[C@H]2CC[C@@H](C1)N2CC[C@H](NC(=O)C1CCC(F)(F)CC1)c1ccccc1` (stereo in doubt) [Maraviroc], the difference came out at 4.5.

`C[C@]12C=CC(=O)N[C@@H]1CC[C@@H]1[C@@H]2CC[C@]2(C)[C@@H](C(=O)Nc3cc(C(F)(F)F)ccc3C(F)(F)F)CC[C@@H]12` [Dutasteride]: the difference was -3.79.

As for `CCC(=O)O[C@]1(C(=O)SCF)[C@H](C)C[C@H]2[C@@H]3C[C@H](F)C4=CC(=O)C=C[C@]4(C)[C@@]3(F)[C@@H](O)C[C@@]21C` [Fluticasone Propionate], the difference is 14.7.

As to `Nc1ccn([C@@H]2O[C@H](CO)[C@@H](O)C2(F)F)c(=O)n1` [Gemcitabine], the difference is 2.24.

As to `CN(C)CCOC(c1ccccc1)c1ccccc1` [Diphenhydramine (hydrochloride)], the difference stood at 3.89.

For `CO[C@H]1/C=C/O[C@@]2(C)Oc3c(C)c(O)c4c(O)c(c(/C=N/N5CCN(C)CC5)c(O)c4c3C2=O)NC(=O)/C(C)=C\C=C\[C@H](C)[C@H](O)[C@@H](C)[C@@H](O)[C@@H](C)[C@H](OC(C)=O)[C@@H]1C` [Rifampicin], the difference is -3.29.

On to `S=c1nc[nH]c2nc[nH]c12` [6-Mercaptopurine (hydrate)], for which the difference is 1.98.

As to `OC(c1cc(C(F)(F)F)nc2c(C(F)(F)F)cccc12)C1CCCCN1` (stereo not drawn) [Mefloquine (hydrochloride)], the difference is -0.0553.

For the molecule `Nc1nc2c(c(=O)[nH]1)N(C=O)C(CNc1ccc(C(=O)NC(CCC(=O)O)C(=O)O)cc1)CN2` (racemic) [DL-Folinic Acid (calcium salt)], the difference was 5.53.

For the molecule `CCOC(=O)c1ccc(C#Cc2ccc3c(c2)C(C)(C)CCS3)nc1` [Tazarotene], the difference is -15.1.

Turning to `Nc1nc2c(ncn2COCCO)c(=O)[nH]1` [Acyclovir], the difference is -2.63.

As for `Cc1cc(/C=C/C#N)cc(C)c1Nc1ccnc(Nc2ccc(C#N)cc2)n1` [Rilpivirine], the difference is -12.5.

For the molecule `NCC[C@H](O)C(=O)N[C@@H]1C[C@H](N)[C@@H](O[C@H]2O[C@H](CN)[C@@H](O)[C@H](O)[C@H]2O)[C@H](O)[C@H]1O[C@H]1O[C@H](CO)[C@@H](O)[C@H](N)[C@H]1O` [Amikacin], the difference was 6.4.

For `C[C@H](Cc1cc2c(c(C(N)=O)c1)N(CCCO)CC2)NCCOc1ccccc1OCC(F)(F)F` [Silodosin], the difference was determined as 4.97.

`O=C(c1ccc(F)c(F)c1Nc1ccc(I)cc1F)N1CC(O)([C@@H]2CCCCN2)C1` [Cobimetinib]: the difference worked out at 2.37.

`C[N+](C)(C)CC=O` [Betaine Aldehyde (chloride)]: the difference is 4.79.

As for `CCN(CC)CCNC(=O)c1c(C)[nH]c(/C=C2\C(=O)Nc3ccc(F)cc32)c1C` [Sunitinib (malate)], the difference was -0.123.

As for `COc1ccc2c3c1O[C@H]1C[C@@H](O)C=C[C@@]31CCN(C)C2` [Galantamine], the difference was found to be 4.1.

Take `Cc1ccc(O)c([C@H](CCN(C(C)C)C(C)C)c2ccccc2)c1` [Tolterodine (tartrate)]: the difference is -10.6.

Consider `COC(=O)C1=C(C)NC(C)=C(C(=O)OC(C)C)C1c1cccc2nonc12` (stereo not drawn) [Isradipine], for which the difference is -17.2.

Consider `CC=CC(=O)N(CC)c1ccccc1C` [Crotamiton], for which the difference was -3.13.

Take `CN(C)[C@@H]1C(O)=C(C(N)=O)C(=O)[C@@]2(O)C(O)=C3C(=O)c4c(O)cccc4[C@@](C)(O)[C@H]3C[C@@H]12` [Tetracycline (hydrochloride)]: the difference was -5.79.

`O=C(O)Cc1ccccc1Nc1c(Cl)cccc1Cl` [Diclofenac (sodium salt)]: the difference came to 2.67.

Turning to `COc1ccc([C@@H]2Sc3ccccc3N(CCN(C)C)C(=O)[C@@H]2OC(C)=O)cc1` [Diltiazem (hydrochloride)], the difference came to 1.27.

As for `O=C(NC[C@H]1CN(c2ccc(N3CCOCC3=O)cc2)C(=O)O1)c1ccc(Cl)s1` [Rivaroxaban], the difference is 1.67.

`C[C@@H](O)[C@H]1C(=O)N2C(C(=O)O)=C(S[C@@H]3CN[C@H](CNS(N)(=O)=O)C3)[C@H](C)[C@H]12` [Doripenem (hydrate)]: the difference was -1.12.

On to `Cc1cc(NS(=O)(=O)c2ccc(N)cc2)no1` [Sulfamethoxazole], for which the difference was found to be 8.31.

Turning to `CC(C)OC(=O)C(C)(C)Oc1ccc(C(=O)c2ccc(Cl)cc2)cc1` [Fenofibrate], the difference is -15.8.

In the case of `CCNC(=O)CCC/C=C\C[C@@H]1[C@@H](/C=C/[C@@H](O)CCc2ccccc2)[C@H](O)C[C@@H]1O` [17-phenyl trinor Prostaglandin F2α ethyl amide], the difference was found to be 7.13.

Take `CC[C@H]1OC(=O)[C@H](C)[C@@H](O[C@H]2C[C@@](C)(OC)[C@@H](O)[C@H](C)O2)[C@H](C)[C@@H](O[C@@H]2O[C@H](C)C[C@H](N(C)C)[C@H]2O)[C@](C)(O)C[C@@H](C)CN(C)[C@H](C)[C@@H](O)[C@]1(C)O` [Azithromycin]: the difference is -0.0441.

In the case of `Cc1nc(-c2ccc(OCC(C)C)c(C#N)c2)sc1C(=O)O` [Febuxostat], the difference stood at 5.26.

For `CC(=O)O[C@]1(C(C)=O)CC[C@H]2[C@@H]3C=C(C)C4=CC(=O)CC[C@]4(C)[C@H]3CC[C@@]21C` [Megestryl Acetate], the difference was -10.8.

Consider `NC(=O)[C@@H]1CC[C@@H]2CN1C(=O)N2OS(=O)(=O)O` [Avibactam (sodium salt)], for which the difference amounted to 6.37.

Consider `CC[C@@H](CO)NCCN[C@@H](CC)CO` [Ethambutol (hydrochloride)], for which the difference was -3.67.

In the case of `CO[C@H]1/C=C/O[C@@]2(C)Oc3c(C)c(O)c4c(O)c(c5c(nc6cc(C)ccn65)c4c3C2=O)NC(=O)/C(C)=C\C=C\[C@H](C)[C@H](O)[C@@H](C)[C@@H](O)[C@@H](C)[C@H](OC(C)=O)[C@@H]1C` [Rifaximin], the difference stood at 0.85.
